# Results filed as inconclusive are left out. A call without a number means that no potency is given here. Active and inactive are the calls of the source. Unless noted, calls come from the whole dose curve; as a rule, active = well fitted curve in the direction sought with a large enough effect; inconclusive = small, poorly fitted or top-dose-only effect, or another doubt; inactive = no such curve, though single readings can be large; an effect the other way counts as inactive or inconclusive.
# Tests used:
# [1] = target: Luciferin 4-monooxygenase (Photinus pyralis) (UniProt P08659); assay: Biochemical firefly luciferase enzyme assay for NPC (AID 624030);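 note: purified P. pyralis luciferase at 10 nM with luciferin and ATP substrate; series mostly up to about 59 µM; nearly all actives have a fitted effect of over 70% in size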
# Chain of Luciferin 4-monooxygenase (Photinus pyralis) (P08659 whole entry, looked up): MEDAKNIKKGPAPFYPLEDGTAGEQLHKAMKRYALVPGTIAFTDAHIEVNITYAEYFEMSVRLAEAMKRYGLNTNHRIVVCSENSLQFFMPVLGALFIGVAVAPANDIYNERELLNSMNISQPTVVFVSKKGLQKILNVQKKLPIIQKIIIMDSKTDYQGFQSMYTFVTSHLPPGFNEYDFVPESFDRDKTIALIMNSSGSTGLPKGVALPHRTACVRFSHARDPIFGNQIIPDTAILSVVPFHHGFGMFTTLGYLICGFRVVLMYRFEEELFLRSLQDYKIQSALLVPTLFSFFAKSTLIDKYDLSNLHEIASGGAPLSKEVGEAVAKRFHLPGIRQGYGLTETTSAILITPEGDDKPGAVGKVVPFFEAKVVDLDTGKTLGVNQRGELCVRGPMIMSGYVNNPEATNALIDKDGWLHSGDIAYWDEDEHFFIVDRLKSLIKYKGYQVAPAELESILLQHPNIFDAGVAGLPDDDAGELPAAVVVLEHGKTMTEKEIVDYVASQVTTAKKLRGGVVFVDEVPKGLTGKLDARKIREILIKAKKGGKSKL
# How it was run: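 Counter-screen for direct inhibition of the luciferase enzyme by approved-drug library compounds, run at 10 nM enzyme in 50 mM Tris acetate (final). Luminescence was read within 5 min of enzyme-buffer addition and normalized to PTC124 versus DMSO (0%).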
# [2] = S16 Schwann cell viability assay (CellTiter-Glo assay) (AID 624031); note: nearly all actives have a fitted effect of over 70% in size; note: potency is the fitted concentration of half-maximal effect
# How it was run: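 Rat S16 Schwann cells without reporter constructs received compound or DMSO for 24 h at 37 °C under 5% CO2. Cellular ATP was then quantified by CellTiter-Glo luminescence, with vehicle wells defined as 0% activity and cell-free wells as reference.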
# [3] = target: Glucagon-like peptide 1 receptor (Homo sapiens) (UniProt P43220); assay: qHTS of GLP-1 Receptor Agonists: LOPAC Validation (AID 624148);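 note: higher luminescence signal means agonism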
# Chain of Glucagon-like peptide 1 receptor (Homo sapiens) (P43220 whole entry, looked up): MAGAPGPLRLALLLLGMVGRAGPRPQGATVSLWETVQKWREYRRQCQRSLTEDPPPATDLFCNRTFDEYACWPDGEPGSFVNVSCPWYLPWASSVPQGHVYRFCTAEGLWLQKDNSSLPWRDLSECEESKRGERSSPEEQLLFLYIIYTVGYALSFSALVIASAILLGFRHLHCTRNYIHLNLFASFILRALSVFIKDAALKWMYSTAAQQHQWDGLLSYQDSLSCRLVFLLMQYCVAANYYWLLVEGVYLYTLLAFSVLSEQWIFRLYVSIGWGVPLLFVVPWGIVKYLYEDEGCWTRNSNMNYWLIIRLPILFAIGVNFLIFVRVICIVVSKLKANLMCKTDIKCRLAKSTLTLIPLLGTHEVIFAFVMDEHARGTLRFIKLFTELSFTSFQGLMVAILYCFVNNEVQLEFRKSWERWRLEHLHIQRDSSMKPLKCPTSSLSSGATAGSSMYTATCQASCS
# How it was run: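 HEK293 cells stably co-expressing a cAMP-responsive luciferase reporter and a hypersensitive GLP-1R were plated 12 h at 37 °C and exposed to compounds for 4-6 hr at 37 °C, 5% CO2. Luminescence was read 12 min after adding detection reagent.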
# [4] = qHTS of Nrf2 Activators: LOPAC Validation (AID 624149)
# How it was run: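 Luminescence read-out of ARE-luciferase activation: AREc32_Fluc cells treated with compounds for 24 hr at 37 deg C, then lysed with Steady-Glo for 30 min at room temperature before reading.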
# [5] = S16 Schwann cell PMP22 intronic element beta-lactamase assay (AID 624044; calls by dose curve; note: nearly all actives have a fitted effect of over 15% in size)
# How it was run: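 Rat S16 Schwann cells with beta-Lac driven by a PMP22 intronic element, compound-treated 24 h at 37 °C. LiveBLAzer FRET B/G read: 460 nm normalized to potassium clavulanate vs DMSO; 535 nm FRET as viability; concentration-effect curves classified.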
# [6] = Cytotoxicity counterscreen for NFkB agonists and antagonists (AID 624476);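 note: cells exposed to compound for 48 hours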; note: potency is the fitted concentration of half-maximal effect
# [7] = target: Glutaminase kidney isoform, mitochondrial (Homo sapiens) (UniProt O94925); assay: qHTS for Inhibitors of Glutaminase (GLS): LOPAC Validation (AID 624146);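 note: glutamate product detected by oxidase and peroxidase coupled Amplex red fluorescence gain; series mostly up to about 46 µM; nearly all actives have a fitted effect of over 60% in size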
# Chain of Glutaminase kidney isoform, mitochondrial (Homo sapiens) (O94925 whole entry, looked up, canonical isoform): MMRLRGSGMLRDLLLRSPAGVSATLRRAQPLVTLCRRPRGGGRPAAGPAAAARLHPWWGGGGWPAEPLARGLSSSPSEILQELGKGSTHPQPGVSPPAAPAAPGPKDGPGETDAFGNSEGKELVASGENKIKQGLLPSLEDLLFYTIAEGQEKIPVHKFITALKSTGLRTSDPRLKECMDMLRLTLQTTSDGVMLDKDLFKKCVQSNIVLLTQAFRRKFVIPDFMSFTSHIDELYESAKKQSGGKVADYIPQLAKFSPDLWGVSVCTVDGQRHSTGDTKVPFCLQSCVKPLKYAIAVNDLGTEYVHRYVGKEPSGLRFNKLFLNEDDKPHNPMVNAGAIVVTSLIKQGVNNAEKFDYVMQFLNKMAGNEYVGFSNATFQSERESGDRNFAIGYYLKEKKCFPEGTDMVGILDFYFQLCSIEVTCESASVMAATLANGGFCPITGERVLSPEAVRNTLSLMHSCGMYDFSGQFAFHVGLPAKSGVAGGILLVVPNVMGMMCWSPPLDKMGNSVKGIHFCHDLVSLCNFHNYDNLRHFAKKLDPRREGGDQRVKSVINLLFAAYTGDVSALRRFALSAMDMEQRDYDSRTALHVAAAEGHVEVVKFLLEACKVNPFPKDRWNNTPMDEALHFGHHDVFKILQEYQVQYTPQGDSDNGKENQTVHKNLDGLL
# How it was run: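 Coupled fluorescence readout: glutamate oxidase/HRP/Amplex Red detect glutamate formed by hKGA from L-glutamine (1 mM solution added). Buffer 45 mM KH2PO4 pH 8.2, 0.02% Tween-20; reads at t0 and 30 min RT.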
# [8] = HTS Assay for Allosteric Antagonists of the Human D2 Dopamine Receptor: Hit Validation in HTRF (AID 624455);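 note: stable D1 dopamine receptor cell line scored for blocking the D1 response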
# How it was run: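 First, antagonism was screened by calcium flux in a force-coupled, inducible Hek293 Trex D2 line challenged with EC80 dopamine. Hits then went into an HTRF assay in cells stably expressing D1, testing inhibition of the D1 response.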
# [9] = S16 Schwann cell PMP22 intronic element firefly luciferase assay (AID 624032); note: series mostly up to about 58 µM; nearly all actives have a fitted effect of over 30% in size
# How it was run: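 Rat S16 Schwann cells stably carrying a PMP22 intronic element-driven Fluc reporter were seeded overnight, then exposed to compounds for 24 h at 37 °C. Luminescence was normalized to PTC124 (positive control) and DMSO (0% activity).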
compound,measurement,setting,value
COc1cc([C@@H]2c3cc4c(cc3[C@H](O)[C@H]3COC(=O)[C@H]23)OCO4)cc(OC)c1OC,Potency,[1],inactive
same,Potency,[2],inactive
Cc1c(-c2ccc(O)cc2)n(Cc2ccc(OCCN3CCCCCC3)cc2)c2ccc(O)cc12,Potency,[1],inactive
CC1=C(C(=O)O)N2C(=O)[C@@H](NC(=O)C(N)c3ccccc3)[C@H]2SC1 (stereo not given in full),outcome,[3],inactive
same,outcome,[4],inactive
CC1=CC(=O)c2ccccc2C1=O,Potency,[1],inactive
same,Potency,[2],14.4 µM (active)
same,Potency,[5],inactive
Cc1cccc(N(C)C(=S)Oc2ccc3ccccc3c2)c1,Potency,[1],inactive
same,Potency,[2],inactive
C1CCC(C(CC2CCCCN2)C2CCCCC2)CC1 (stereo not given),Potency,[1],inactive
same,Potency,[2],18.1 µM (active)
CC(C)C[C@H](NC(=O)[C@H](CCc1ccccc1)NC(=O)CN1CCOCC1)C(=O)N[C@@H](Cc1ccccc1)C(=O)N[C@@H](CC(C)C)C(=O)[C@@]1(C)CO1,Potency,[1],inactive
same,Potency,[6],0.148 µM (active)
NC1(c2ccc(-c3nc4ccn5c(=O)[nH]nc5c4cc3-c3ccccc3)cc2)CCC1,Potency,[1],inactive
CCN(CC)CCn1c(=O)c(Cc2ccc(OC)cc2)nc2ccccc21,Potency,[1],inactive
same,outcome,[7],inactive
same,outcome,[3],inactive
same,outcome,[4],inactive
same,Potency,[8],inactive
same,Potency,[6],inactive
NCCCC(O)(P(=O)(O)O)P(=O)(O)O,Potency,[1],inactive
same,Potency,[2],inactive
same,Potency,[9],inactive
same,Potency,[5],inactive
COc1ccc(C(=O)CC(=O)c2ccc(C(C)(C)C)cc2)cc1,Potency,[1],inactive
same,Potency,[2],inactive
same,Potency,[5],inactive
CCCOc1ccc(C(=O)OCCN(CC)CC)cc1N,Potency,[1],inactive
CCCCCCNC(=O)n1cc(F)c(=O)[nH]c1=O,Potency,[2],inactive
same,Potency,[9],inactive
CN(C)CCc1c[nH]c2ccc(CS(=O)(=O)N3CCCC3)cc12,Potency,[2],inactive
same,Potency,[9],inactive
COc1cc2nc(N3CCCN(C)CC3)nc(NC3CCN(Cc4ccccc4)CC3)c2cc1OC,outcome,[7],inactive
same,outcome,[3],inactive
same,outcome,[4],inactive
same,Potency,[8],inactive
CC(C)(C)C(=O)OCOP(=O)(COCCn1cnc2c(N)ncnc21)OCOC(=O)C(C)(C)C,Potency,[2],inactive
CNS(=O)(=O)CCc1ccc2[nH]cc(C3CCN(C)CC3)c2c1,Potency,[1],inactive
CCCCc1oc2ccc(NS(C)(=O)=O)cc2c1C(=O)c1ccc(OCCCN(CCCC)CCCC)cc1,Potency,[1],inactive
